# Pf growth 48h – inhibits P. falciparum growth in the first generation, 48 h. 310,000 tested, 5.9% active. P. falciparum luciferase growth in erythrocytes, 48 h. Potency, µM (titrated, usually from 28.7 µM), most hits filed as inhibitors
#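 Erythrocytes infected with P. falciparum carrying an integrated firefly luciferase reporter (2% hematocrit, 0.1% parasitemia final) were exposed to compounds in RPMI 1640 with 0.5% Albumax at 37 C, 5% CO2. Growth inhibition was scored as reduced luminescence.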
# Pf growth 96h – P. falciparum growth inhibition at 96 hours. P. falciparum luciferase reporter growth, 96 h. Potency, µM (titrated, usually from 28.7 µM), most hits filed as inhibitors. 320,000 tested, 6.9% active
#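 Two parasite generations (96 h, 37 C, 5% CO2) of compound exposure in infected erythrocytes (0.05% parasitemia, 2% hematocrit). Luciferase-reporter P. falciparum; decreased luminescence indicates inhibited growth, aimed at apicoplast-acting delayed death.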
# Shiga toxin inh – inhibitors of Shiga toxin in Vero cells. 290,000 tested, 9.2% active. Vero cells, Shiga toxin protein synthesis inhibition reporter. AID 2315. inhibition, % at 38.7 µM; in the data active = inhibition mostly above about 28%, no sharp cut-off; inactive = mostly below about 43%
# CHX counter – counter-screen for Shiga toxin inhibitors: cycloheximide protein synthesis inhibition | max response, % | 300,000 tested, 12% active | cell reporter, cycloheximide protein synthesis inhibition counterscreen; in the data active = max response mostly above about 13%, no sharp cut-off; inactive = mostly below about 14%; also: read at 38.3 µM for the half of the compounds with a filed dose
# Hits are given with their value; - = inactive; ? = inconclusive; . = not tested or not shown; [ ] = dose if it differs, or a comment. Only some compounds are listed: those with a hit (about 21% of all), similar ones and a draw of the others. Unless noted, calls follow the shape of the dose curve; as a rule, active = well fitted inhibition curve with a large enough effect; inconclusive = small, poorly fitted or top-dose-only effect, or another doubt; inactive = no such curve, though single readings can be large or run the other way.
SMILES,Pf growth 48h,Pf growth 96h,Shiga toxin inh,CHX counter
Cc1ccc(/C=C(\C#N)C(=O)Nc2ccccn2)o1,-,-,-,28
CCc1ccc(C(=O)C(C)OC(=O)c2cccc(S(=O)(=O)N3CCOCC3)c2)cc1 (stereo not drawn),?,-,.,.
O=C(O)Cc1ccc(NC(=S)Nc2ccc(Br)cc2Cl)cc1,-,-,-,-
COc1ccc2cc(-c3ccn[nH]3)ccc2c1,-[0.00184 µM],-,79.9,31.7
COc1ccc(Cl)cc1NC(=O)CN(C)CC(=O)Nc1c(C)n(C)n(-c2ccccc2)c1=O,-,-,.,.
COc1ccc(CCC(=O)Nc2cnc3ccccc3c2)cc1,?,?,79,32
O=C(Nc1scc(-c2ccc(F)cc2)c1C(=O)O)c1ccco1,-,.,92,56
O=C(NCCc1ccc(F)cc1)Nc1ccc2c(c1)OCO2,-,-,58,48
COc1cc2c(cc1NC(=S)Nc1cccc3ccccc13)oc1ccccc12,-,.,103,35
CC(Oc1ccc(Br)cc1)C(=O)NC1CCN(Cc2ccccc2)CC1 (stereo not drawn),-,?,.,.
O=C1Nc2ccccc2C12Nc1ccccc1-c1nc3ccccc3n12 (stereo not drawn),0.74µM,.,-,-
CCOC(=O)c1noc(C)c1C(=O)Nc1nc(C)cc(C)n1,-,-,-,-
COCCn1nnnc1CN(CCc1ccccc1)Cc1cc2ccc(C)cc2[nH]c1=O,?,10µM,-,-
COc1ccc(C(=O)COc2cccc(NC(=O)c3ccco3)c2)cc1,?,-,-,12
CN(Cc1ccccc1Br)C(=O)CSc1nnnn1C1CC1,?,3.29µM,.,.
COc1ccccc1NC(=O)c1cc2ccccc2o1,-,5.2µM,64,39
FC(F)(F)c1cccc(OCC2CNC(=S)O2)c1 (stereo not drawn),-,-,-,-
O=C1NC(=S)NC(=O)C1=Cc1cccc2cc3ccccc3cc12,?,?,-,-
COc1ccc(N(CC(=O)NC2CCCCC2)C(=O)CCC(=O)Nc2nc(C)cs2)cc1OC,?,-,-,-
CCOc1ccc(NC(=O)c2nn(C)cc2Br)cc1,-,?,-,15
CC(=O)c1[nH]c(C)c(C(=O)N2CCCC(Nc3cccc(F)c3)C2)c1C (stereo not drawn),-,-,-,-
O=C(Cc1ccc(Br)cc1)NCc1ccccc1,-,?,-,19
COC(=O)N=Nc1c(O)[nH]c2ccc(Br)cc12,-,-,-,-
Cc1ccc(N(CCC#N)C(=O)CSc2nnc3ccccn23)cc1,-,-,.,.
COc1cc(C)ccc1OCCOCCOc1ccccc1[N+](=O)[O-],-,-,-,22
SMILES,Pf growth 48h,Pf growth 96h,Shiga toxin inh,CHX counter
COc1ccc(Cc2nnc(SC(C)C(=O)Nc3ccc(C(N)=O)cc3)o2)cc1 (stereo not drawn),-,-,.,.
COc1ccc(-n2c(C)nnc2SCC(=O)N2CCOCC2)cc1,-,-,-,-
Cc1cc(NC(=O)COc2ccccc2)ccc1Cl,-,?,107.1,49.8
NC(=O)c1cc2cc([N+](=O)[O-])ccc2oc1=O,-,-,-,-
CN(C)S(=O)(=O)c1cc(C(=O)NCCCn2ccc3ccccc32)ccc1Cl,.,4.1µM,-,-
O=C(CSc1nnc(-c2ccco2)n1Cc1ccccc1)c1ccc(F)cc1,?,-,60,36
CC1=C(C(=O)OC2CCCCC2)C(c2ccccc2Br)NC(=O)N1 (stereo not drawn),-,-,.,-
c1ccc(-c2cn(C[C@H]3CC[C@@H]([C@@H]4CC[C@H](Cn5cc(-c6ccccc6)nn5)O4)O3)nn2)cc1,?,?,-,-
O=C(Nc1ccccc1C(F)(F)F)N1CCCC(O)C1 (stereo not drawn),-,?,-,-
NC(=O)[C@@H]1CC2(CC(c3cccc(NC(=O)COc4ccc(Cl)cc4)c3)=NO2)CN1C(=O)COc1ccc(Cl)cc1 (stereo partly drawn),?,?,-,-
CC(=O)N1CCN(c2ccc(S(=O)(=O)NCCN(C(C)C)C(C)C)cc2[N+](=O)[O-])CC1,-,-,-,-
Cc1nonc1NC(=O)CSc1nnnn1-c1ccccc1,-,-,-,-
O=C(CCSc1ccccc1)N1CCOCC1,-,?,80,35
COc1cccc(NC(=O)CN2CCc3ccccc3C2)c1,-,-,-,17
O=S(=O)(NCc1cccnc1)c1ccc2c(c1)OCCO2,-,13µM,-,-
COc1ccccc1NS(=O)(=O)c1ccc(C)c(C(=O)NC2CCN(Cc3ccccc3)CC2)c1,10µM,?,.,.
O=C(CCSc1nc2ccccc2o1)N1CCOCC1,-,-,56,32
CC1CCC/C(=N\Nc2ccc(Cl)c(C(=O)O)c2)C1 (stereo not drawn),-,-,60,165
CCNC(=S)Nc1ccc(S(=O)(=O)Nc2cc(C)nc(C)n2)cc1,-,-,-,-

# High-throughput results from PubChem.
